Active and inactive are the calls of the source. Unless noted, no rule for the calls is given here.
Key:
[1] = test system: Wnt5a (protein binding on small-molecule microarray); test: Wnt5a binders on small-molecule microarray, primary screen, biophysical, 635/667 nm fluorescence (AID 1142); details: 635 nm fluorescence, higher = more signal;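 also: fluorescence read at 667 nm with signal to noise per printed feature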
[2] = cell viability in Huh7 cells, primary screen, cytotoxicity control for HCV replication inhibitor project, CellTiter-Glo luminescence, basal, 48 h (AID 1143); details: Huh7 HCV replicon, higher = more signal, called active from +8 up or from −8 down;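 also: Huh7 hepatoma cells carrying a hepatitis C replication reporter with no stimulus; test concentration not given here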
[3] = P. aeruginosa biofilm formation inhibitors, primary screen, PAO1 strain, BacTiter-Glo luminescence, LB-PBS (AID 1144); details: 12 h, higher = more signal
[4] = CREB reporter modulators without forskolin, primary screen, cell-based, PC12, CRE-LacZ reporter, unstimulated (AID 1145); details: no forskolin, luminescence, 4.5 h, higher = more signal, called active from +8 up or from −8 down
[5] = CREB reporter modulators under forskolin, primary screen, cell-based, PC12, CRE-LacZ reporter, forskolin-stimulated (AID 1146); details: luminescence, 4.5 h, higher = more signal, called active from +8 up or from −8 down;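 also: PC12 cells with 6xCRE LacZ reporter stimulated by forskolin 10 µM; beta-galactosidase reporter signal reflecting CREB driven transcription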
[6] = molecular target: Streptavidin (Streptomyces avidinii) (UniProt P22629); test: streptavidin binders on small-molecule microarray, primary screen, artefact control for SMM compound annotation, biophysical, 635/667 nm fluorescence (AID 1147); details: streptavidin binding, higher = more signal;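 also: signal reflects streptavidin binding to arrayed compounds as a control protein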
[7] = small-molecule binders of probe aInhba, primary screen, biochemical, small-molecule microarray, 635/667 nm fluorescence (AID 1148); details: higher = more signal;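 also: score merges 667nm spot fluorescence with signal-to-noise for antibody binding to printed compounds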
Torsin-1A (Homo sapiens) [8] = molecular target: Torsin-1A (Homo sapiens) (UniProt O14656); test: torsin A binders from cell lysate, primary screen, small-molecule microarray, wild-type, 635/667 nm (AID 1149); details: COS7 hTOR1A-WT lysate, 635 nm fluorescence, higher = more signal
Torsin-1A (Homo sapiens) [9] = molecular target: Torsin-1A (Homo sapiens) (UniProt O14656); test: small-molecule binders of mutant TOR1A in lysate, primary screen, cell lysate, small-molecule microarray, COS7 lysate, 635/667 nm fluorescence (AID 1150); details: COS7 hTOR1A mutant lysate, 635 nm fluorescence, higher = more signal;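 also: score pools 667 nm emission and signal to noise measuring lysate protein binding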
[10] = test system: Sonic hedgehog protein (Shh); test: small-molecule binders of Shh protein, primary screen, biochemical, small-molecule microarray, 635/667 nm fluorescence (AID 1151); details: small-molecule microarray binding, 635 nm fluorescence; higher = more signal;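 also: Shh protein binding to compounds spotted on small-molecule microarray slides; score combines spot fluorescence intensity with signal-to-noise across triplicate slides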
[11] = E. coli DRC41 culture turbidity changes, primary screen, E. coli filamentation inducer project, strain DRC41, OD650, 48 h (AID 1152);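 also: E. coli MC1000 strain DRC41 lacking acrAB efflux pump and sulA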; details: E. coli DRC41 (acrAB sulA), higher = more signal, called active from +8 up or from −8 down
[12] = small-molecule binders of probe aLefty1, primary screen, biochemical, small-molecule microarray, 635/667 nm fluorescence (AID 1153); details: higher = more signal;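 also: score merges spot fluorescence with signal-to-noise ratio from the scanned slide images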
[13] = PSAC antagonists in infected red cells, primary screen, cell-based, P. falciparum Indochina, OD700, 1 h (AID 1154); details: P. falciparum Indochina infected RBC osmotic lysis, higher = more signal, called active from +8 up or from −8 down
[14] = PSAC antagonists in infected red cells, primary screen, cell-based, P. falciparum Indochina, OD700, 2 h (AID 1155);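 also: lysis reports solute entry through the parasite surface anion channel PSAC; channel blockers reduce lysis of infected cells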; details: P. falciparum Indochina infected erythrocytes, osmotic lysis OD700; higher = more signal, called active from +8 up or from −8 down
[15] = osmotic lysis modulators in infected erythrocytes, primary screen, PSAC antagonist project, cell-based, P. falciparum Indochina, OD700, 3 h (AID 1156); details: higher = more signal, called active from +8 up or from −8 down
[16] = PSAC antagonists in infected red cells, primary screen, cell-based, P. falciparum Indochina, OD700, 18 h (AID 1157); details: P. falciparum Indochina infected erythrocytes, osmotic lysis OD700, 18 h; higher = more signal, called active from +8 up or from −8 down
[17] = modulators of S6 phosphorylation in cells, primary screen, cell-based, A549, cytoblot, luminescence, serum-stimulated (AID 1158); details: A549 phospho-S6 cytoblot, 5 h, higher = more signal;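 also: serum-stimulated A549 lung adenocarcinoma cells; signal is phosphorylated S6 detected by cytoblot immunostaining with HRP secondary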
[18] = molecular target: NADPH oxidase 2 (Homo sapiens) (UniProt P04839); test: NOX2-dependent H2O2 signal modulators, primary screen, NOX inhibitor project, cell-based, HEK293-NOX2, PMA-stimulated, Amplex Red fluorescence (AID 1159); details: 45 min, higher = more signal, called active from +8 up or from −8 down; also: test concentration not given here
[19] = molecular target: NADPH oxidase 4 (Homo sapiens) (UniProt Q9NPH5); test: NOX4-dependent H2O2 signal modulators, primary screen, NOX inhibitor project, cell-based, HEK293-NOX4, tetracycline-induced, Amplex Red fluorescence (AID 1160); details: 45 min, higher = more signal, called active from +8 up or from −8 down
[20] = molecular target: NADPH oxidase 5 (Homo sapiens) (UniProt Q96PH1); test: NOX5-dependent H2O2 signal modulators, primary screen, NOX inhibitor project, cell-based, HEK293-NOX5, Amplex Red fluorescence (AID 1161); details: HEK293-NOX5, ionomycin, 45 min, higher = more signal
Sequence of NADPH oxidase 5 (Homo sapiens) (Q96PH1 whole entry, looked up): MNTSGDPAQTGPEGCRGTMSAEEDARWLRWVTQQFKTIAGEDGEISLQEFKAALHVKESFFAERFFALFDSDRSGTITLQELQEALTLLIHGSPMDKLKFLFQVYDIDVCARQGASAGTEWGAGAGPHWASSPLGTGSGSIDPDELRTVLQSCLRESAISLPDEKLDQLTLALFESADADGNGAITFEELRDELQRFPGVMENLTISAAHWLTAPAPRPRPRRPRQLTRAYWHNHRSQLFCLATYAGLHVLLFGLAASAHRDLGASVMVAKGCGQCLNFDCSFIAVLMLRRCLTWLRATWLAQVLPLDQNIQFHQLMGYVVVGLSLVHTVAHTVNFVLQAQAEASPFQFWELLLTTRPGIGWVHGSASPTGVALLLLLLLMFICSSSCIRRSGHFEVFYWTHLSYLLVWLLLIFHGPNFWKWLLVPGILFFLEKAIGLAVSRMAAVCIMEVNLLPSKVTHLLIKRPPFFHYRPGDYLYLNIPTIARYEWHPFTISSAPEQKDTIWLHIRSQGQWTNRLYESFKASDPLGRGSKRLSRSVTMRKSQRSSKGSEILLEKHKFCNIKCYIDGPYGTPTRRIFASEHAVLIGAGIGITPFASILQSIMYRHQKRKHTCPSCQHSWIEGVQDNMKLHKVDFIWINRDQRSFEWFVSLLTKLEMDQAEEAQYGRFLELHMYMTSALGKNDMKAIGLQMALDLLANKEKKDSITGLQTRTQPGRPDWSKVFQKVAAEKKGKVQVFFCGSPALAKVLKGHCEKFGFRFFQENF

Sequence of Torsin-1A (Homo sapiens) (O14656 whole entry, looked up): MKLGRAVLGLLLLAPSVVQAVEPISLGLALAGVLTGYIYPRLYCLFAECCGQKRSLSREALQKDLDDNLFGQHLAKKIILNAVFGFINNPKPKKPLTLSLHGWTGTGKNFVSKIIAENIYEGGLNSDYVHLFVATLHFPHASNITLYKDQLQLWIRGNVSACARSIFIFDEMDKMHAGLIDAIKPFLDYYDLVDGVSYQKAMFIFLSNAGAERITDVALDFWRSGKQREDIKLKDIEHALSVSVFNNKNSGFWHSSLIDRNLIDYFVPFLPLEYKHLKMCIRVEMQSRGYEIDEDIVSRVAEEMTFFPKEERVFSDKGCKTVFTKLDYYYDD
Sequence of NADPH oxidase 4 (Homo sapiens) (Q9NPH5 whole entry, looked up): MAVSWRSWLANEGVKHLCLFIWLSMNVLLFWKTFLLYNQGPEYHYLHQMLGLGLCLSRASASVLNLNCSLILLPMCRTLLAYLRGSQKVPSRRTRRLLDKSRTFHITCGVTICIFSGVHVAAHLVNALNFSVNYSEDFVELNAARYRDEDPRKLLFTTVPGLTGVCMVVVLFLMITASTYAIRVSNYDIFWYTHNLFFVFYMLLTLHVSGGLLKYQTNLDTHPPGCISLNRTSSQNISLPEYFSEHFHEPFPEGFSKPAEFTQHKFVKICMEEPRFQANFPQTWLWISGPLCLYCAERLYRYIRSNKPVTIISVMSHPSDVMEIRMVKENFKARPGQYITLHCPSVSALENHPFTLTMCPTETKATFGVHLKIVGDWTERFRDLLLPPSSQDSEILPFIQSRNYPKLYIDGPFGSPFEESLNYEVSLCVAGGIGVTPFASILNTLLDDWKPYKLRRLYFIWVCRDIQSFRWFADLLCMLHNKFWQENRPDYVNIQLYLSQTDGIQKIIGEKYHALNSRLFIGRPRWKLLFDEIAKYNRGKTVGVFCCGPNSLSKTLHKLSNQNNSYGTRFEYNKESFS
Sequence of Streptavidin (Streptomyces avidinii) (P22629 whole entry, looked up): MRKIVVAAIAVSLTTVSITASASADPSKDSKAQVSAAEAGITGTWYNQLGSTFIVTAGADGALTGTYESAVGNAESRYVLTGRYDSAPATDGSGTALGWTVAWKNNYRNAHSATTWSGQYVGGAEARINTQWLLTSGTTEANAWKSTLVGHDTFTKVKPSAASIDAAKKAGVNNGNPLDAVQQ
Sequence of NADPH oxidase 2 (Homo sapiens) (P04839 whole entry, looked up): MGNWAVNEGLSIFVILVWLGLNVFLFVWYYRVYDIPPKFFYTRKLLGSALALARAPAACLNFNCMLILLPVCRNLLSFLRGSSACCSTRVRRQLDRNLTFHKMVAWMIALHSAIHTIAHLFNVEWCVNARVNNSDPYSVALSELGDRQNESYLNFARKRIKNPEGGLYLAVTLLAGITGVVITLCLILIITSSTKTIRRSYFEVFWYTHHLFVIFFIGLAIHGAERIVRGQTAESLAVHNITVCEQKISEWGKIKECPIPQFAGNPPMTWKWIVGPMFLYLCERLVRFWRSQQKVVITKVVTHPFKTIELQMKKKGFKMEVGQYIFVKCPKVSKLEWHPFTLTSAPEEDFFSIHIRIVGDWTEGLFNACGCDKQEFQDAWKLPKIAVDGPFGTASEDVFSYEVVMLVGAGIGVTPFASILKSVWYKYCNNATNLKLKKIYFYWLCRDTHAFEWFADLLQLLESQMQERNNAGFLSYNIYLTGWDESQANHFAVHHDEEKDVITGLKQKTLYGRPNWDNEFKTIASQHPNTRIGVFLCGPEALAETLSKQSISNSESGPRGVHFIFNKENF

Row | Structure (SMILES) | composite z-score [1] | z-score [2] | z-score [3] | z-score [4] | z-score [5] | composite z-score [6] | composite z-score [7] | composite z-score (Torsin-1A (Homo sapiens) [8]) | composite z-score (Torsin-1A (Homo sapiens) [9]) | composite z-score [10] | z-score [11] | composite z-score [12] | z-score [13] | z-score [14] | z-score [15] | z-score [16] | z-score [17] | z-score [18] | z-score [19] | z-score [20]
1 | CC(C)(C)OC(=O)CC[C@]1(C(=O)NCC(O)CO)COC(c2ccc(OCCCO)cc2)=N1 (stereo not given in full) | -0.05 | -0.0229 (inactive) | -0.904 (inactive) | -0.412 (inactive) | -0.0431 (inactive) | 0.873 | -0.003 | 0.746 | 2.65 | -1.31 | -0.0886 (inactive) | 0.149 | 5.77 (inactive) | 0.645 (inactive) | 0.639 (inactive) | 0.619 (inactive) | 0.0272 | -2.16 (inactive) | -0.351 (inactive) | -0.519
2 | CC(C)c1ccc(NN2C(C(O)c3cc(C(F)(F)F)cc(C(F)(F)F)c3)C=CC3C(=O)N(c4ccccc4)C(=O)C32)cc1 (stereo not given) | -0.0702 | -2.86 (inactive) | -1.4 (inactive) | -0.322 (inactive) | 0.849 (inactive) | 0.759 | 0.0001 | -0.283 | 0.843 | -0.254 | -2.06 (inactive) | -0.101 | 3.24 (inactive) | 1.88 (inactive) | -1.37 (inactive) | 2.32 (inactive) | 0.122 | -1.3 (inactive) | -5.07 (inactive) | -4.2
3 | C=CCNC(=O)[C@H]1[C@@H]2C(=O)O[C@@H](c3ccccc3)[C@@H](c3ccccc3)N2[C@@H](c2ccc(O)cc2)[C@]12C(=O)N(C(=O)OCCOC)c1ccc(C#CCNC(N)=O)cc12 | 0.415 | 0.621 (inactive) | 0.283 (inactive) | 0.0736 (inactive) | -0.036 (inactive) | -0.231 | 0.223 | 0.181 | -0.0483 | 1.55 | -0.929 (inactive) | 0.378 | 1.78 (inactive) | 0.441 (inactive) | -0.627 (inactive) | 0.0898 (inactive) | -0.272 | 1.28 (inactive) | 0.291 (inactive) | 0.383
4 | O=C1O[C@H](c2ccccc2)[C@H](c2ccccc2)N2[C@H]1[C@@H](C(=O)NC[C@H](O)c1ccccc1)[C@]1(C(=O)Nc3ccccc31)[C@H]2c1ccc(OCCO)cc1 | 0.187 | -2.93 (inactive) | -1.13 (inactive) | -0.0784 (inactive) | -0.499 (inactive) | 0.261 | -0.0044 | 1.55 | 0.492 | 0.297 | -1.26 (inactive) | 0.159 | 4.2 (inactive) | 1.36 (inactive) | 0.179 (inactive) | 1.47 (inactive) | 0.0578 | 1.55 (inactive) | 1.02 (inactive) | 1.34
5 | COC(=O)C=C(CC(O)c1cccc(Cl)c1)OC (stereo not given) | 0.321 | -2.41 (inactive) | -0.179 (inactive) | -0.116 (inactive) | -0.809 (inactive) | 0.307 | 1.09 | 0.208 | 1.11 | -0.425 | 0.502 (inactive) | 1.6 | 19.4 (active) | 2.27 (inactive) | -0.188 (inactive) | -0.936 (inactive) | 0.794 | 0.0865 (inactive) | -0.0239 (inactive) | 0.219
6 | CC(C)(C)OC(=O)CC[C@@]1(C(=O)NCCN2CCOCC2)N=C(c2ccc(OCCCO)cc2)O[C@@H]1c1ccccc1N=[N+]=[N-] | 0.492 | -1.34 (inactive) | 1.45 (inactive) | 1.55 (inactive) | -0.564 (inactive) | 0.554 | 0.0614 | 1.67 | 1.43 | -0.431 | 0.0974 (inactive) | 0.266 | 31.4 (active) | 28 (active) | 3.73 (inactive) | 5.67 (inactive) | -0.249 | -2.91 (inactive) | 0.765 (inactive) | -1.73
7 | Cc1ccc(S[C@]2(C(=O)NC(C)C)CC(=O)N(Cc3ccccc3Cl)[C@@H]2c2ccc(CO)cc2I)cc1 | -0.615 | -2.03 (inactive) | 0.248 (inactive) | -0.374 (inactive) | 2.53 (inactive) | -0.265 | -0.224 | -1.85 | -1.25 | -0.008 | -0.462 (inactive) | 0.0023 | 11.2 (active) | 1.44 (inactive) | 0.681 (inactive) | 0.377 (inactive) | -0.487 | 0.769 (inactive) | -1.51 (inactive) | 0.183
8 | CCCC[C@@H]1C[C@H]1[C@@H](NC(=O)c1ccco1)c1ccc(Cl)cc1 | 0.202 | -2.63 (inactive) | 0.564 (inactive) | -0.561 (inactive) | 0.473 (inactive) | 2.09 | 0.306 | 0.104 | 0.481 | -0.292 | -1.54 (inactive) | 0.485 | 4.34 (inactive) | 0.904 (inactive) | 0.365 (inactive) | 0.74 (inactive) | -0.321 | -1.72 (inactive) | -2.56 (inactive) | 0.0234
